Where a name gives a salt, the structure may show the parent alone.
Columns and labels:
Experiment in all cases: thermal shift delta Tm vs DMSO control; higher = stronger stabilization (binding)
Conditions in all cases: 12.5 µM; protein concentration 2 µM
LOC_OS01G57100-cb003 = test system: LOC_OS01G57100-cb003
Summary of the method: (§1)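 Rice kinase domain constructs, made in E. coli and purified, were placed in 96-well plates at 2 μM in 19.5 μl of 100 mM potassium phosphate pH 7.5, 150 mM NaCl, 10% glycerol and 5 × SYPRO Orange, with compound in DMSO. A temperature ramp from 25°C to 95°C at 0.05°C/s was used for differential scanning fluorimetry. The melting temperature shift is a triplicate mean compared with DMSO-only protein, derived from Boltzmann fits.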

LOC_OS01G60330-cb001 = test system: LOC_OS01G60330-cb001
Summary of the method: as §1

LOC_OS01G60700-cb002 = test system: LOC_OS01G60700-cb002
Summary of the method: as §1

LOC_OS01G63280-cb003 = test system: LOC_OS01G63280-cb003
Summary of the method: as §1

LOC_OS01G67340-cb003 = test system: LOC_OS01G67340-cb003
Summary of the method: as §1

LOC_OS01G70970-cb002 = test system: LOC_OS01G70970-cb002
Summary of the method: as §1

LOC_OS02G07810-cb001 = test system: LOC_OS02G07810-cb001
Summary of the method: as §1

LOC_OS02G08530-cb003 = test system: LOC_OS02G08530-cb003
Summary of the method: as §1

LOC_OS02G14120-cb001 = test system: LOC_OS02G14120-cb001
Summary of the method: as §1

LOC_OS02G17970-cb001 = test system: LOC_OS02G17970-cb001
Summary of the method: as §1

LOC_OS02G45750-cb003 = test system: LOC_OS02G45750-cb003
Summary of the method: as §1

LOC_OS02G54510-cb004 = test system: LOC_OS02G54510-cb004
Summary of the method: as §1

LOC_OS03G04050-cb001 = test system: LOC_OS03G04050-cb001
Summary of the method: as §1

LOC_OS03G12390-cb001 = test system: LOC_OS03G12390-cb001
Summary of the method: as §1

LOC_OS03G27990-cb004 = test system: LOC_OS03G27990-cb004
Summary of the method: as §1

LOC_OS03G50450-cb001 = test system: LOC_OS03G50450-cb001
Summary of the method: as §1

LOC_OS03G50810-cb003 = test system: LOC_OS03G50810-cb003
Summary of the method: as §1

LOC_OS04G35114-cb001 = test system: LOC_OS04G35114-cb001
Summary of the method: as §1

LOC_OS04G38480-cb003 = test system: T1, LOC_OS04G38480-cb003
T1 sequence (whole entry): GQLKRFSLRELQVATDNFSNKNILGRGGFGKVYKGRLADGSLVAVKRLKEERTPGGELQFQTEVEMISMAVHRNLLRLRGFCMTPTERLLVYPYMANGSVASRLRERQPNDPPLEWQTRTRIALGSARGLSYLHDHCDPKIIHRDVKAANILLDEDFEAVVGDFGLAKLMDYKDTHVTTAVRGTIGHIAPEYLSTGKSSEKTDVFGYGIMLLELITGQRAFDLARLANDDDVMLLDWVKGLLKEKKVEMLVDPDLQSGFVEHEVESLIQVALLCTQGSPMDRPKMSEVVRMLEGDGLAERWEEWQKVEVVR
Summary of the method: as §1

LOC_OS04G41100-cb001 = test system: T2, LOC_OS04G41100-cb001
T2 sequence (whole entry): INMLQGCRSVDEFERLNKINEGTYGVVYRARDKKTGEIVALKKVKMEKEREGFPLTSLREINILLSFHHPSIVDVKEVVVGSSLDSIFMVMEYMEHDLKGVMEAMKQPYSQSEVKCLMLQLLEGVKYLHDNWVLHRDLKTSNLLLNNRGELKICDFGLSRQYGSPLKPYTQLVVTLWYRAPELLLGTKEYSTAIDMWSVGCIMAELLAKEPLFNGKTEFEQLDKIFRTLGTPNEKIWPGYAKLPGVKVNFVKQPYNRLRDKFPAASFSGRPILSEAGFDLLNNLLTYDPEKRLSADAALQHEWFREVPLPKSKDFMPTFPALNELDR
Summary of the method: as §1
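Further: purified Escherichia coli-expressed rice kinase domain construct.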

Row | SMILES | thermal shift delta Tm (LOC_OS01G57100-cb003) [°C] | thermal shift delta Tm (LOC_OS01G60330-cb001) [°C] | thermal shift delta Tm (LOC_OS01G60700-cb002) [°C] | thermal shift delta Tm (LOC_OS01G63280-cb003) [°C] | thermal shift delta Tm (LOC_OS01G67340-cb003) [°C] | thermal shift delta Tm (LOC_OS01G70970-cb002) [°C] | thermal shift delta Tm (LOC_OS02G07810-cb001) [°C] | thermal shift delta Tm (LOC_OS02G08530-cb003) [°C] | thermal shift delta Tm (LOC_OS02G14120-cb001) [°C] | thermal shift delta Tm (LOC_OS02G17970-cb001) [°C] | thermal shift delta Tm (LOC_OS02G45750-cb003) [°C] | thermal shift delta Tm (LOC_OS02G54510-cb004) [°C] | thermal shift delta Tm (LOC_OS03G04050-cb001) [°C] | thermal shift delta Tm (LOC_OS03G12390-cb001) [°C] | thermal shift delta Tm (LOC_OS03G27990-cb004) [°C] | thermal shift delta Tm (LOC_OS03G50450-cb001) [°C] | thermal shift delta Tm (LOC_OS03G50810-cb003) [°C] | thermal shift delta Tm (LOC_OS04G35114-cb001) [°C] | thermal shift delta Tm (LOC_OS04G38480-cb003) [°C] | thermal shift delta Tm (LOC_OS04G41100-cb001) [°C]
1 | C#Cc1cccc(Nc2ncnc3cc4c(cc23)OCCOCCOCCO4)c1 [Icotinib] | 2.43 | 0.51 | 1.16 | 0.89 | 0.11 | 0.61 | 0.45 | 1.31 | 2.16 | 1.61 | 3.3 | 0.13 | 0.58 | 1.26 | 0.45 | 0.72 | 1.31 | 4.38 | 3.08 | 0.38
2 | O=C(O)c1ccc(Nc2ncc3c(n2)-c2ccc(Cl)cc2C(c2c(F)cccc2F)=NC3)cc1 | 0.51 | 0.82 | 0.64 | -0.31 | -0.46 | 0.46 | 0.3 | 0.39 | 0.88 | 0.07 | 0.27 | 1.01 | 0.54 | -0.49 | 0.21 | 0.06 | 0.12 | 0.54 | 0.01 | 0.55
3 | C[C@H]1CNCCCN1S(=O)(=O)c1cccc2cncc(F)c12 [Ripasudil (K-115) hydrochloride dihydrate] | 0.7 | 1.17 | 1.6 | 0.79 | 0.45 | 0.28 | 1.1 | 0.65 | 1.57 | 1.75 | 0.9 | -0.02 | 0.39 | 0.39 | 0.16 | 0.22 | 0.68 | 0.3 | 1.26 | 0.24
4 | CC1Oc2cc(cnc2N)-c2c(nn(C)c2C#N)CN(C)C(=O)c2ccc(F)cc21 (stereo not given) | 3.37 | 0.4 | 0.4 | 0.16 | 0.4 | 0.35 | -0.27 | 2.75 | 6.77 | 0.31 | 1.05 | 0.8 | 0.3 | 6.42 | 0.12 | -0.13 | 0.66 | 0.69 | 2.3 | 0.38
5 | CCN1CCN(Cc2ccc(-c3cc4c(N[C@H](C)c5ccccc5)ncnc4[nH]3)cc2)CC1 | 0.7 | 1.5 | 0.28 | 0.52 | -0.08 | 0.5 | 1.12 | 0.67 | 3.81 | 0.8 | 6.37 | 0.94 | -0.21 | 1.63 | 2.76 | 0.56 | 1.13 | 3.16 | 1.7 | 0.38
6 | C[C@@H](Nc1cc(F)cc(F)c1)c1cc(C(=O)N(C)C)cc2c(=O)cc(N3CCOCC3)oc12 | 0.51 | 1.18 | 1.09 | 0.24 | 0.36 | 0.08 | 0.6 | 0.37 | 0.3 | 0.78 | -0.34 | -0.01 | 0.03 | 0 | 0.1 | -0.15 | 0.15 | 0.51 | 1.21 | 0.16
7 | CC(=O)Nc1nc(C)c(-c2ccc(Cl)c(S(=O)(=O)NCCO)c2)s1 | 1.34 | 1.21 | 0.76 | 0.53 | 0.18 | 0.09 | 1.61 | 0.77 | 1.19 | 0.97 | 1.06 | 0.31 | 0.56 | 0.64 | 0.19 | 0.73 | 0.75 | 1.53 | 0.78 | 0.77
8 | O=C(NCc1cccc(O)c1)Nc1nc(-c2ccncc2)cs1 | 0.7 | 0.56 | 1.38 | -0.09 | 0.16 | 0.57 | 1.03 | 1.04 | 0.87 | 0.34 | -1.72 | 0.56 | 1.15 | 0.54 | 1.06 | 0.51 | 0.05 | 1.65 | 0.86 | 0.95
9 | N#Cc1cccc(-c2c[nH]c3ncnc(N4CCOCC4)c23)c1 | 1.38 | 0.98 | 0.99 | 4.38 | 1.62 | 0.07 | 0.61 | 2.7 | 3.85 | 0.73 | 3.36 | 0.44 | 0.26 | 3.14 | 0.37 | -0.1 | 2.96 | 5.02 | 1.08 | 0.06
10 | OCCn1cc(-c2ccc3c(c2)CC/C3=N\O)c(-c2ccncc2)n1 | 0.82 | 1.25 | 0.99 | 0.67 | -0.31 | 0.26 | 1.43 | 1 | 0.49 | 0.48 | 0.34 | 0.15 | 0.48 | 0.53 | 0 | 0.31 | 0.5 | 0.11 | 0.49 | 0.67
11 | Cc1csc(-c2nnc(Nc3ccc(Oc4ncccc4-c4ccnc(N)n4)cc3)c3ccccc23)c1 | 2.43 | -0.58 | 0.56 | 14 | 0.96 | 0.74 | 1.36 | 4.38 | 3.75 | 1.17 | 1.33 | 0.9 | 0.3 | 0.26 | 0.96 | 0.26 | 0.96 | 1.18 | 2.54 | 1.68
12 | c1cncc(CN2CCC(n3ncc4c(N5CCOCC5)nc(-c5ccc6[nH]ccc6c5)nc43)CC2)c1 | 2.55 | 0.61 | 0.71 | 0.09 | -0.04 | 0.4 | 0.62 | 0.57 | 0.15 | 0.27 | 0.03 | -0.13 | 0.22 | -0.05 | 0.01 | 0.14 | 0.65 | 0.3 | 0.67 | 0.58

Reference: the supplement of paper PMC9694430
